Data on 45 compounds can be found in PubChem BioAssay (EPA / NIEHS).

In assay [1] the target is Cellular tumor antigen p53 (Homo sapiens) (UniProt P04637). The assay can be described thus: TOX21_p53_BLA_p3_ratio: Tox21 HCT-116 p53 Agonism Beta-lactamase Assay, Ratio, Phase 3 (AID 2283596). The method, boiled down: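 Cells were seeded at 4000/well, rested 5 h at 37C, then dosed with DMSO compound solutions (217-fold dilution) for 16 h. CCF4-AM substrate was loaded for 2 h at room temperature, and the 460/530 nm emission ratio was fitted for gain of signal versus DMSO.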

Assay [2] in a line: TOX21_p53_BLA_p4_viability: Viability Assessment in the Tox21 HCT-116 p53 Agonism Beta-lactamase Assay, Phase 4 (AID 2283597).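 Also: hits lower the luminescence signal meaning cytotoxicity.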 The method, boiled down:
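ATP content by CellTiter-Glo luminescence, 30 min RT, read after the beta-lactamase ratio step. Cells: HCT116, 4000/well, compound added after 5 h, exposure 16 h at 37C. Signal loss = reduced viability.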

The target in assay [3] is Cellular tumor antigen p53 (Homo sapiens) (UniProt P04637). The experiment in a line: TOX21_p53_BLA_p5_ratio: Tox21 HCT-116 p53 Agonism Beta-lactamase Assay, Ratio, Phase 5 (AID 2283599). The method in brief:
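HCT-116 p53-bla cells (4000/well) plated 5 h, dosed with compound (217-fold DMSO dilution) for 16 h at 37 C; CCF4-AM substrate 2 h at room temperature. Activity is the 460/530 nm emission ratio (405 nm excitation), fitted in gain-of-signal direction versus DMSO.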

The nature of assay [4]: TOX21_p53_BLA_p5_viability: Viability Assessment in the Tox21 HCT-116 p53 Agonism Beta-lactamase Assay, Phase 5 (AID 2283600). The method in brief:
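ATP luminescence (CellTiter-Glo, 30 min, RT) served as the viability read-out, with loss of signal indicating cytotoxicity. Compounds in DMSO were pinned at a 217-fold dilution onto 4000 cells/well and incubated 16 h, 37C.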

The target in assay [5] is Cellular tumor antigen p53 (Homo sapiens) (UniProt P04637). The experiment in a line: TOX21_p53_BLA_p4_ratio: Tox21 HCT-116 p53 Agonism Beta-lactamase Assay, Ratio, Phase 4 (AID 2283601). The method in brief:
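HCT-116 p53 beta-lactamase reporter cells (4000/well) preincubated 5 h, then compound (217-fold dilution of DMSO stock) for 16 h at 37C. CCF4-AM substrate added 2 h at room temperature; 460/530 nm emission ratio fitted upward versus DMSO.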

Assay [6] is described as follows: Tanguay_ZF_120hpf_YSE_legacy: (Legacy) Oregon State University Tanguay Lab 120 Hour Post-fertilization zebrafish Assay for Yolk Sac Edema (AID 2283634). The method in brief:
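Binary brightfield scoring of yolk sac edema at 120 hpf; DMSO baseline, gain-of-signal fitting. Dechorionated 5D larvae, one per well, static exposure 6–120 hpf, 28C, 0.64% DMSO. Dead embryos not scored.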

Assay [7] can be described thus: Tanguay_ZF_120hpf_AXIS_legacy: (Legacy) Oregon State University Tanguay Lab 120 Hour Post-fertilization zebrafish Assay for Body Axis Malformation (AID 2283635). The method in brief: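 Embryos: 5D wild-type, pronase-dechorionated 4 hpf; static exposure 6–120 hpf, 28C, sealed, dark, 1 embryo/well, 0.64% DMSO. 120 hpf axis malformation scored present/absent; dead embryos excluded. Analysed as gain of signal vs DMSO.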

The nature of assay [8]: Tanguay_ZF_120hpf_EYE_legacy: (Legacy) Oregon State University Tanguay Lab 120 Hour Post-fertilization zebrafish Assay for Eye Malformation (AID 2283636).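 Also: binary presence or absence of eye malformation scored by brightfield in 120 hpf larvae.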 The method in brief:
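5D wild-type embryos, pronase-dechorionated at 4 hpf; static exposure 6–120 hpf, 28C, dark; DMSO 0.64% final; 5uM trimethyltin chloride positive control. Binary eye-defect scoring at 120 hpf; dead embryos not scored.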

Assay [9] is described as follows: Tanguay_ZF_120hpf_MORT_legacy: (Legacy) Oregon State University Tanguay Lab 120 Hour Post-fertilization zebrafish Assay for Mortality (AID 2283633). The method in brief:
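Brightfield scoring of embryo death (binary) at 24 and 120 hpf; static exposure 6–120 hpf, 28C, sealed and foil-covered. Pronase-dechorionated 5D wild-type larvae, single embryo per well. DMSO 0.64% v/v; trimethyltin chloride 5uM positive control.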

Each structure is given as a SMILES string. Where “and” joins values, the source holds several entries; their conditions need not be identical. Identical values can stand only once. Inconclusive results are not listed. Some structures have more than one record in an assay (separate samples or runs), and their calls can disagree. Calls of active or inactive are those of the source. The calls were made as follows: active = hit-call score of the fitted dose curve at least 0.9, where 1 is the maximum; inconclusive = response in the unintended direction; inactive = score below 0.9.

In general, AC50 refers to the concentration giving half of the maximal activity seen.

Sequence of Cellular tumor antigen p53 (Homo sapiens) (P04637 whole entry, looked up): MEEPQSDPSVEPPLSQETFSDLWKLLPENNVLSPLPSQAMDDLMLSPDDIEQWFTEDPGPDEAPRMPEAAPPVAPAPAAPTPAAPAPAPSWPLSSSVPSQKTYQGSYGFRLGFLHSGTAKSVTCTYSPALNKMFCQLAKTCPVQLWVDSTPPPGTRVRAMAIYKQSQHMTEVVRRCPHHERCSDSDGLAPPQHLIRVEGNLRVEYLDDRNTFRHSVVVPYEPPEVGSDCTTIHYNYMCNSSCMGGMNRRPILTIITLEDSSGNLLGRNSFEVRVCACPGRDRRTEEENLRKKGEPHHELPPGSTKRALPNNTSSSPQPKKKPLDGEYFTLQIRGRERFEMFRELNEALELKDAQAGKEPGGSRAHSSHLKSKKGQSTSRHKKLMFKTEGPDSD

Take `CCN(CC)c1ccccc1`: the result in assay [1], in [2], in [3], in [4], in assay [5] and in [6] was inactive.
As to `CCCCN(CC)C(=O)SCCC`, the outcome in [1], in [2], in assay [3], in [4] and in assay [5] was inactive.
`O=P(Oc1ccccc1)(Oc1ccccc1)Oc1ccccc1`: the outcome in assay [1], in assay [2], in [3], in assay [4], in assay [5] and in assay [6] was inactive. In addition, the result in assay [7] and in assay [8] was inactive.
As to `CC(C)Nc1ccc(Nc2ccccc2)cc1`, the AC50 is 66.1 µM (active) and 76.4 µM (active) and 31.5 µM (active) in assay [1]; 46.1 µM (active) and 45.9 µM (active) and 19.2 µM (active) in [2]; 66.4 µM (active) and 78.4 µM (active) and 24 µM (active) in assay [3]; 14.9 µM (active) in assay [5]. The compound was called inactive in assay [4] and in assay [5].
For the compound `c1cc2c3c(cccc3c1)CC2`, the outcome in assay [1], in assay [2], in [3], in assay [4], in assay [5] and in assay [6] was inactive. In addition, the compound was classed as inactive in assay [7] and in [8].
`CCCCN(CCCC)N=O`: the result in [1], in [2], in [3], in assay [4], in assay [5] and in [6] was inactive. Also, the outcome in assay [7] and in assay [8] was inactive.
As for `CCOC(=O)c1ccccc1C(=O)OCC`, the result in assay [1], in [2], in [3], in [5], in [6] and in assay [7] was inactive. The compound was classed as inactive in assay [8].
Turning to `c1nc[nH]n1`, the outcome in assay [1], in [3], in assay [4] and in assay [5] was inactive.
For the compound `ClC(Cl)c1ccccc1`, the call in [6], in [7] and in assay [8] was inactive.
For the compound `COP(=O)(O)OC`, the result in [1] and in assay [5] was inactive. For the same compound, the AC50 in [4] was 85.6 µM (active).
In the case of `Cc1ccc([N+](=O)[O-])cc1C`, the compound was classed as inactive in assay [9], in [6], in assay [7] and in [8].
`CC1=C(C(=O)Nc2ccccc2)S(=O)(=O)CCO1`: the result in assay [2] and in assay [4] was inactive. Besides, the half-maximal activity concentration (AC50) in assay [3] is 15.8 µM (active); in assay [5], 21 µM (active).
For `CC(C)(C)c1ccc(O)cc1`, the result in assay [6], in assay [7] and in assay [8] was inactive.
Consider `CSC(C)(C)C=NO`, for which the call in assay [6], in [7] and in [8] was inactive.
Take `Cc1ccc(O)cc1C`: the compound was called inactive in assay [6], in [7] and in assay [8].
Consider `O=C(O)C(Cl)Cl`, for which the compound was classed as inactive in [6], in assay [7] and in assay [8].
In the case of `O=NN1CCCC1`, the result in assay [1], in assay [3], in [4] and in assay [5] was inactive.
Turning to `O=c1ssc(Cl)c1Cl`, the AC50 in [1] is 61.2 µM (active). Besides, the result in assay [4] and in assay [5] was inactive.
Regarding `CN(C)C(=O)Cl`, the call in [6] and in assay [8] was inactive.
`CC(Cl)(Cl)C(=O)O`: the call in assay [6], in assay [7] and in [8] was inactive.
On to `CCNc1nc(Cl)nc(NC(C)(C)C)n1`, for which the result in [6] was inactive.
For the compound `CCOP(=S)(OCC)SCSCC`, the outcome in assay [6], in assay [7] and in assay [8] was inactive.
For the compound `CCOP(=S)(Oc1ccc([N+](=O)[O-])cc1)c1ccccc1` (stereo unspecified), the compound was classed as inactive in assay [7] and in assay [8].
As to `Cc1c([N+](=O)[O-])cc2c(c1[N+](=O)[O-])C(C)(C)CC2(C)C`, the result in [1], in assay [4] and in assay [5] was inactive.
Regarding `Nc1cc2c3c(c1)C(c1ccccc1)=N[C@@H](NC(=O)c1cccnc1)C(=O)N3CC2`, the call in assay [6] was inactive.
In the case of `CCCCOCC1CO1` (stereo unspecified), the result in [1], in assay [3], in assay [4] and in assay [5] was inactive.
As to `O=P1(N(CCCl)CCCl)NCCCO1` (stereo unspecified), the outcome in assay [1], in [3], in assay [5], in assay [6], in assay [7] and in assay [8] was inactive.
Consider `CCCCOCCOP(=O)(OCCOCCCC)OCCOCCCC`, for which the call in [2], in assay [4] and in assay [5] was inactive.
Turning to `Cc1ccc(N)cc1N`, the outcome in [1], in assay [3], in [4], in assay [5], in assay [7] and in [8] was inactive. For the same compound, the AC50 in [5] was 14.7 µM (active).
`CCCCc1ccccc1`: the call in [6], in assay [7] and in [8] was inactive.
Consider `O=C(O)C1C(C(=O)O)C2(Cl)C(Cl)=C(Cl)C1(Cl)C2(Cl)Cl` (stereo unspecified), for which the outcome in assay [1], in assay [3], in assay [4], in assay [5], in assay [6] and in [7] was inactive. Also, the result in assay [8] was inactive.
Regarding `CNC(=O)Oc1ccc(N(C)C)c(C)c1`, the result in assay [1], in [3], in assay [4] and in assay [5] was inactive.
Take `CCOP(=S)(NC(C)C)Oc1ccccc1C(=O)OC(C)C` (stereo unspecified): the AC50 in assay [2] was 33.5 µM (active). Further, the outcome in assay [3], in assay [4] and in assay [5] was inactive.
With `CCCCCCCc1ccc(O)cc1`, the compound was called inactive in [6], in assay [7] and in [8].
For the compound `COC(N)=O`, the call in assay [2], in [3] and in assay [5] was inactive.
On to `CCN(CC)C1CCCCC1`, for which the result in [1], in assay [3], in assay [4] and in [5] was inactive.
With `CC(Cc1ccc(OCC(=O)O)cc1)NCC(O)c1csc(C(F)(F)F)n1` (stereo unspecified), the outcome in assay [1], in assay [3], in assay [5], in [6], in [7] and in assay [8] was inactive.
Regarding `C/C(=N\NC(=O)Nc1cc(F)cc(F)c1)c1ncccc1C(=O)O`, the result in assay [1] and in assay [4] was inactive.
On to `O=C(CBr)OCc1ccccc1`, for which the outcome in assay [1] and in assay [4] was inactive.
For the compound `CCCCN(CCCC)SN(C)C(=O)Oc1cccc2c1OC(C)(C)C2`, the call in assay [6] and in assay [7] was inactive.
For the compound `O=[N+]([O-])c1ccc(Cl)c(Cl)c1`, the result in assay [6], in assay [7] and in assay [8] was inactive.
On to `FC(F)(F)c1ccc(Cl)cc1`, for which the outcome in assay [1], in assay [3] and in [5] was inactive.
On to `CCOc1ccc(C(C)(C)COCc2cccc(Oc3ccccc3)c2)cc1`, for which the call in assay [4], in assay [5], in assay [6] and in [8] was inactive.
For `COCCOCCO`, the outcome in assay [6], in [7] and in assay [8] was inactive.
Take `CCCCC(CC)COC(=O)c1c(Br)c(Br)c(Br)c(Br)c1C(=O)OCC(CC)CCCC` (stereo unspecified): the result in assay [1], in assay [3] and in [5] was inactive.
